Measurements from PubChem BioAssay AID1851 (National Center for Advancing Translational Sciences (NCATS), 2009).
Where “and” joins values, the source holds several entries; their conditions need not be identical. Equal entries are not always repeated. Out of some 16,000 compounds screened, about 5,800 (36%) were called active. Inconclusive results (about 23%) are left out. The list shows a part of the results. Values without a mark were called inactive. Calls follow the shape of the dose curve; as a rule, active = well fitted curve in the direction sought with a large enough effect; inconclusive = small, poorly fitted or top-dose-only effect, or effect the other way; inactive = no such curve, though single readings can be large or run the other way.

target: Cytochrome P450 2C19 (Homo sapiens) (UniProt P33261); assay: Cytochrome panel assay with activity outcomes; settings: recombinant CYP, pro-luciferin dealkylation, luminescence, p450-cyp2c19; series mostly up to 57.1 µM
% is scaled to controls: 0 for no effect and ±100 for the full control effect.

Cytochrome P450 2C19 (Homo sapiens), sequence (P33261 whole entry, looked up): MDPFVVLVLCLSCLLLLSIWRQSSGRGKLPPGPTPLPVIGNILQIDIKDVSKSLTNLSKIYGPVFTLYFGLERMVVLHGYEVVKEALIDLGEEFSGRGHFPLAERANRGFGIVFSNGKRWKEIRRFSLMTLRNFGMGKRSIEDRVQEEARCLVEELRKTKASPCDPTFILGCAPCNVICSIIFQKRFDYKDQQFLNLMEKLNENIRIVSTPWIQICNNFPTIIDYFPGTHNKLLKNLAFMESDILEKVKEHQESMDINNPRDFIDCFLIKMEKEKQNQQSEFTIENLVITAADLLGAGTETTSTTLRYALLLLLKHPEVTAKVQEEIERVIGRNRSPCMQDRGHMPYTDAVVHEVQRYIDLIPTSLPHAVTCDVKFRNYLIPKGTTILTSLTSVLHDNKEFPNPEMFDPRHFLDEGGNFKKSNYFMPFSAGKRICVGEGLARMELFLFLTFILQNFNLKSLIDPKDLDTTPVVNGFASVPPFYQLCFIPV

Row | Compound | AC50 | activity, negative = inhibition
1 | Cc1nc2ccccn2c1/C(O)=C1\C(=O)C(=O)N(CCCn2ccnc2)C1c1ccncc1 (stereo unspecified) | inactive | –
2 | O=C1C2=C(Nc3cc([N+](=O)[O-])ccc3N2)O[C@@H]1c1ccc([C@H]2OC3=C(Nc4ccc([N+](=O)[O-])cc4N3)C2=O)cc1 | – | -18.1% [at 11.4 µM]
3 | COc1ccccc1CNc1ccnc(-c2ccc(N(C)C)cc2)n1 | 10 µM (active) | –
4 | CCC/C=C(\CCC)C(NC(=O)c1ccc(-c2ccccc2)cc1)c1ccc(C(=O)OC)cc1 (stereo unspecified) | inactive | –
5 | C=CCN1CCc2cc(O)c(O)cc2[C@H](c2ccccc2)C1 | inactive | –
6 | C/C(CC(=O)NCc1ccco1)=N\NC(=O)Cc1ccccc1 | inactive | –
7 | Cc1ccccc1C(=O)N/N=C/c1ccncc1 | 39.8 µM (active) | –
8 | O=C1[C@H]2[C@H]3[C@H](O)[C@H](O)C/C(=N/OCc4ccccc4)[C@@H]3CC[C@@H]2C(=O)N1C[C@@H]1CCCO1 | – | -0.01% [at 11.4 µM]
9 | C=CCC(C)(NCc1ccccc1)c1ccco1 (stereo unspecified) | 11.2 µM (active) | –
10 | COc1ccccc1NC(=O)CN1CCN(CC(=O)Nc2ccc(OCc3ccccc3)cc2)CC1 | 0.631 µM (active) | –
11 | O=C(c1ccc(F)cc1)C1CCN(CCn2c(=S)[nH]c3ccccc3c2=O)CC1 | inactive | –
12 | Cc1nn(C)c(C(=O)NNC(=S)Nc2ccc(Cl)cc2)c1[N+](=O)[O-] | inactive | –
13 | O=C(Oc1ccccc1)N1CCC2(CCCN(c3ccccn3)C2)CC1 | 7.94 µM (active) | –
14 | O=c1nc(N2CCOCC2)ccn1-c1nc(-c2ccccc2)oc1-c1ccccc1 | inactive | –
15 | Cc1ccc(OCCOCCn2ccnc2)c(Br)c1 | 0.0158 µM (active) | –
16 | O=C(Oc1ccccc1)N1CCC2(CC1)CN(c1ccccn1)C2 | inactive | –
17 | COc1ncc2nc(C)c(=O)n(CCc3ccccc3)c2n1 | 25.1 µM (active) | –
18 | Cc1ccc(CNC(=O)C2CC(c3ccccc3[N+](=O)[O-])=NO2)cc1 (stereo unspecified) | 3.16 µM (active) | –
19 | COC(=O)N1CCC2(CCCN(Cc3ccccc3OC)C2)CC1 | inactive | –
20 | O=C(Nc1cccc(F)c1)N1CC2(CCN(C(=O)c3csnn3)CC2)C1 | inactive | –
21 | COc1ccc(OCC(=O)NNC(=O)c2ccc(-c3ccccc3)cc2)cc1 | inactive | –
22 | O=C(Nc1ccccc1)N1CC2(CCN(C(=O)c3cnccn3)CC2)C1 | inactive | –
23 | CCN1C(=O)[C@H]2[C@H]3[C@H](O)[C@H](O)C/C(=N/O[C@@H]4O[C@H](COC(C)=O)[C@@H](OC(C)=O)[C@H](OC(C)=O)[C@H]4OC(C)=O)[C@@H]3CC[C@@H]2C1=O | – | 34.2% [at 11.4 µM]

Row | Compound | AC50 | activity, negative = inhibition
24 | COc1ccc(C2C(=O)N(CCc3ccccc3)CC(=O)N2C2CCCC2)cc1 (stereo unspecified) | 11.2 µM (active) | –
25 | O=C(O)c1ccccc1-c1ccccc1C(=O)Nc1ccc2c(c1)Cc1cc(F)ccc1-2 | – | -34% [at 11.4 µM]
26 | O=[N+]([O-])c1cc(F)c(N2CCOCC2)cc1N1CCCCC1 | 3.98 µM (active) | –
27 | COc1ccc(NC(=O)N2CCCC3(CCN(C(=O)c4cnccn4)CC3)C2)cc1 | inactive | –
28 | N#Cc1c(-c2ccccc2)ccnc1Oc1ccccc1 | 1.58 µM (active) | –
29 | Cn1cccc1C(=O)N1CCC2(CCCN(c3ccccc3)C2)CC1 | 7.94 µM (active) | –
30 | O[C@H](CN1CCN(c2cccc(Cl)c2)CC1)C(c1ccccc1)c1ccccc1 | inactive | –
31 | Cc1ccccc1CSc1nnc(-c2cccs2)n1Cc1ccco1 | 1.41 µM (active) | –
32 | CN1CCN(c2ncnc3ccc(-c4cccc(NS(C)(=O)=O)c4)cc23)CC1 | inactive | –
33 | C=C(C)c1cccc(C(C)(C)NC(=O)Nc2cc(C)ccc2OC)c1 | 3.98 µM (active) | –
34 | COc1ccc(-n2c(=O)cnc3cnc(OC)nc32)cc1 | inactive | –
35 | O=[N+]([O-])c1cc(Cl)cc2c1nc(NCCO)c1ccccc12 | – | -34.6% [at 11.4 µM]
36 | CCS(=O)(=O)c1ccc2oc(Nc3cc(C)cc(C)c3)nc2c1 | 11.2 µM (active) | –
37 | Nc1nc2c(nc(Br)n2[C@@H]2O[C@H]3COP(=O)(O)O[C@H]3[C@@H]2O)c(=O)[nH]1 | inactive | –
38 | COCC(=O)N1CCC[C@@]2(CCN(c3ncccn3)C2)C1 | inactive | –
39 | Cc1cccc(/C=N\Nc2cn[nH]c(=O)c2Cl)c1 | 10 µM (active) | –
40 | CCNc1nc(Sc2ccc(C)cc2)cc(C(F)(F)F)n1 | 11.2 µM (active) | –
41 | CO[C@H]1COC(=O)C/C=C\[C@H](C)[C@@H](NS(=O)(=O)c2ccc(C)cc2)COC(=O)C/C=C\[C@@H]1C | – | 1.28% [at 11.4 µM] and 16.7% [at 11.4 µM]
42 | Cc1nc(N=Nc2ccc(S(=O)(=O)O)cc2S(=O)(=O)O)c(COP(=O)(O)O)c(C=O)c1O | inactive | –
43 | CCC(=O)O[C@@]1(C(=O)SCF)[C@@H](C)C[C@H]2[C@@H]3C[C@@H](F)C4=CC(=O)C=C[C@@]4(C)[C@]3(F)[C@@H](O)C[C@]21C | inactive | –
44 | C=CCSc1nc2ccccc2n1C(=O)/C=C/c1cc(OC)c(OC)c(OC)c1 | 2.24 µM (active) | –
45 | CC1CCN(CC(=O)Nc2cccc([N+](=O)[O-])c2)CC1 | 4.47 µM (active) | –
46 | CCNc1ncc2nc(-c3ccc(F)cc3)c(=O)n(C)c2n1 | inactive | –
